# Source: PubChem BioAssay (NCATS)
# Results filed as inconclusive are left out. Values without a mark were called inactive. Calls come from the whole dose curve; as a rule, active = well fitted curve in the direction sought with a large enough effect; inconclusive = small, poorly fitted or top-dose-only effect, or another doubt; inactive = no such curve, though single readings can be large or run the other way. Residues, ends and D or L forms follow the SMILES beside them. *: point of attachment. Cbz = O=C(OCc1ccccc1)*
# Target: Metallo-beta-lactamase type 2 (Klebsiella pneumoniae) (UniProt C7C422)
# Sequence (C7C422 whole entry, looked up): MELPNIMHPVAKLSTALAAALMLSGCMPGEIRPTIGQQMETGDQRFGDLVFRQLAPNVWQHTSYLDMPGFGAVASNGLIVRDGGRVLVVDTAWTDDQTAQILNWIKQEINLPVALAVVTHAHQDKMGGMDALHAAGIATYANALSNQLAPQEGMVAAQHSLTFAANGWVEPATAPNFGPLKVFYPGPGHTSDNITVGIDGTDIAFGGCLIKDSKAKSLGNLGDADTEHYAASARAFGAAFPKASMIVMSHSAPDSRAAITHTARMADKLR
# Assay: qHTS to identify inhibitors of the New Delhi Metallo-beta-lactamase (NDM): assay validation screen against the NCATS LOPAC Collection (AID 1794843);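 note: nitrocefin turnover by NDM-1 measured as 485 nm absorbance at plateau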
# Settings: NDM-1 enzyme, nitrocefin hydrolysis, absorbance 485 nm; series mostly up to 38.4 µM; activity change, negative = inhibition: at the top concentration
# Summary of the method: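 NDM-1 at 2 nM final in 50 mM HEPES pH 7.0, 1 uM ZnSO4, 0.01% Tween20, preincubated with LOPAC compounds pinned in DMSO; 50 uM nitrocefin (stock) added. Hydrolysis read as absorbance at 485 nm in the plateau phase.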
# % is set by controls: 0 for no effect and ±100 for the full control effect.
row,SMILES,"activity change, negative = inhibition [%]"
1,Nc1nc2ccc(Cl)cc2c2nc(-c3ccco3)nn12,6.34
2,C#CC(N)CCC(=O)O (stereo not drawn),-1.47
3,[Li+],-0.454
4,COc1ccccc1N1CCN(CCCCNC(=O)c2ccc3ccccc3c2)CC1,5.72
5,Nc1ccc(N2C(=O)c3ccccc3C2=O)c(Cl)c1,-2.16
6,O=C(O)c1ccccc1Nc1cccc(OCc2ccc3ccccc3n2)c1,0.94
7,CC(C)NCC(O)COc1ccc(CC(N)=O)cc1 (stereo not drawn),-2.1
8,COc1ccc(-c2cc3ncc(C)n3c(Nc3ncccc3C(N)=O)n2)cc1OC,-3.67
9,CC(N)=O,1.98
10,CCOC(=O)C12CC1/C(=N/O)c1ccccc1O2 (stereo not drawn),0.433
11,CCCCCCC/C=C\CCCCCCCCC(=O)O,1.24
12,Nn1nnc2ccccc21,-0.959
13,CCCCCCCCCCC/C=C\C(C)(C)/C=C\CCCC(=O)O,0.27
14,NC(=O)c1cc[n+](CC2=C(C(=O)O)N3C(=O)[C@@H](NC(=O)[C@@H](c4ccccc4)S(=O)(=O)[O-])[C@H]3SC2)cc1,2.52
15,CCCCCCCC/C=C\CCCCCCCC(=O)NCCc1ccc(O)c(O)c1,-3.27
16,O[Si](CCCN1CCCCC1)(c1ccc(F)cc1)C1CCCCC1 (stereo not drawn),0.323
17,O=C1C2C=CC=CC2=NC(=S)N1CCN1CCC(=C(c2ccc(F)cc2)c2ccc(F)cc2)CC1 (stereo not drawn),-0.693
18,CSC(=N)N,-11.6
19,O=C(O)c1cc2cc(F)ccc2[nH]1,1.36

row,SMILES,"activity change, negative = inhibition [%]"
1,CC(C)[C@H](NC(=O)OCc1ccccc1)C(=O)N[C@H](C=O)Cc1ccccc1 (Cbz-Val-Phe-aldehyde),-4.9
2,N[C@H](C(=O)O)c1cc(O)cc(O)c1,3.27
3,CCc1ccc2c(-c3cccc(Cl)c3)nc(=O)n(CC)c2n1,8.8
4,Nc1ncnc2c1ncn2C1CCCO1 (stereo not drawn),-0.76
5,CCN(CC)CCOC(=O)c1cc(Cl)c(N)cc1OC,-3.44
6,c1ccc2c(c1)CC(N1CCN(c3cccc4c3OCCO4)CC1)C2,0.372
7,O=c1cc(O)cc(/C=C/c2ccc(O)c(O)c2)o1,-12.8
8,c1ccc(C(NCCNC(c2ccccc2)c2ccccc2)c2ccccc2)cc1,3.17
9,CC[N+](CC)(CC)CC(=O)Nc1c(C)cccc1C,-4.36
10,COc1ccc(NC(=O)c2ccc(-c3ccc(-c4noc(C)n4)cc3C)cc2)cc1N1CCN(C)CC1,5.19
11,C#CCn1c(=O)c2c(ncn2C)n(C)c1=O,4.72
12,CC(C)(C)NCC(O)COc1cccc2[nH]c(=O)[nH]c12 (stereo not drawn),-0.582
13,NOCC(=O)O,-8.38
14,CNc1ncnc2c1ncn2[C@H]1C[C@H](OP(=O)(O)O)[C@@H](COP(=O)(O)O)O1,-8.63
15,N[C@@H](Cc1ccc(F)cc1)C(=O)O,-17
16,COc1ccc2c(c1)c(CC(=O)O)c(C)n2Cc1ccc(Cl)cc1,-0.273
17,O=[N+]([O-])c1cccc2cn[nH]c12,2.37
18,COC(=O)C(C)(N)Cc1ccc(O)cc1 (stereo not drawn),-4.22
19,NC[C@@H]1O[C@H](c2ccccc2)Cc2c1ccc(O)c2O,-0.94
